For 11 compounds, Potency and outcome results are on record in PubChem BioAssay (Tox21).

Assay [1] is described as follows: qHTS assay to identify small molecule antagonists of the vitamin D receptor (VDR) signaling pathway - cell viability counter screen (AID 743225). Further: nearly all actives have a fitted effect of over 50% in size. Further: potency means the concentration at half of the fitted maximal effect. In a few lines: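 VDR-UAS-bla HEK 293T cells were plated and incubated 4 h at 37C, then dosed with compound plus 3 nM (final) 1-alpha,25-dihydroxyvitamin D3 for 16 h. After the 2 h beta-lactamase read, viability in the same wells was read as CellTiter-Glo luminescence after 30 min at room temperature.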
(Quantitative high-throughput screening tests each substance at several concentrations.)

Assay [2] in a line: qHTS assay to identify small molecule agonists of the NFkB signaling pathway (AID 1159509; active means well fitted curve in the direction sought with a large enough effect in the signal ratio in the repeat runs, not every such curve was filed as active; the % refers to the signal ratio; further: series mostly up to about 61 µM). In a few lines:
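ME-180 NFkB-bla, 2,000 cells/well, overnight plating; cpd pinned in DMSO, 5 h 37 C; B/G FRET substrate 1.5 h RT; ex 405, em 460/530 nm.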

Assay [3] in a line: qHTS assay to identify small molecule agonists of the NFkB signaling pathway - cell viability counter screen (AID 1159515; calls by dose curve; further: nearly all actives have a fitted effect of over 55% in size; further: potency means the concentration at half of the fitted maximal effect). The gist of the method: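 NFkB-bla ME-180 cells, 2,000/well, were plated overnight at 37 C, 5% CO2, then exposed to compounds in DMSO for 5 hr. After the bla FRET read, CellTiter-Glo was added to the same wells; luminescence was read after 30 min at room temperature.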

A short description of assay [4]: qHTS assay to identify small molecule agonists of the endoplasmic reticulum stress response signaling pathway (AID 1159516; active means well fitted activation curve with a large enough effect in the signal ratio in the repeat runs, not every such curve was filed as active; the % refers to the signal ratio). The gist of the method: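 CellSensor ESRE-bla HeLa cells, carrying a beta-lactamase reporter driven by the ER stress response element, were plated overnight and exposed to compounds for 5 hr at 37 C. Reporter activity was read as FRET substrate fluorescence after 2 hr at room temperature.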

A short description of assay [5]: qHTS assay to identify small molecule antagonists of the retinoid-related orphan receptor gamma (ROR-gamma) signaling pathway - cell viability counter screen (AID 1159520). Further: nearly all actives have a fitted effect of over 50% in size. Further: potency means the concentration at half of the fitted maximal effect. The gist of the method:
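Tet-on ROR gamma CHO cells were given compounds for 2 hr, then doxycycline hyclate at 1 uM final, and incubated 16 hr at 37 C. Viability was measured as ATP content by CellTiter-Glo luminescence.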

The target in assay [6] is Nuclear receptor ROR-gamma (Homo sapiens) (UniProt P51449). The experiment in a line: qHTS assay to identify small molecule antagonists of the retinoid-related orphan receptor gamma (ROR-gamma) signaling pathway (AID 1159521; further: nearly all actives have a fitted effect of over 50% in size; further: potency means the concentration at half of the fitted maximal effect). The gist of the method: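 Tet-on ROR-gamma CHO cells with ROR response element-luciferase reporter; compounds added 2 hr before 1 uM doxycycline induction, then 16 hr at 37 C. Antagonism scored as decreased ONE-Glo luminescence.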

Assay [7] can be described thus: qHTS assay to identify small molecule agonists of the AP-1 signaling pathway - cell viability counter screen (AID 1159525; calls by dose curve; further: nearly all actives have a fitted effect of over 55% in size). The gist of the method: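 AP-1-bla ME-180 cells in Opti-MEM with 0.5% dialyzed FBS, compound exposure 5 h at 37 C in 15-point titration. Viability read in the same wells as ATP content by CellTiter-Glo luminescence, normalised to tetra-n-octylammonium bromide and DMSO controls.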

The target of assay [8] is Retinoic acid receptor RXR-alpha (Homo sapiens) (UniProt P19793). The experiment in a line: qHTS assay to identify small molecule agonists of the RXR signaling pathway (AID 1159527; calls by dose curve; further: nearly all actives have a fitted effect of over 35% in size; further: potency means the concentration at half of the fitted maximal effect). In a few lines: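 GeneBLAzer RXR-alpha-UAS-bla HEK 293T cells in 2% charcoal-stripped FBS medium were exposed to compounds for 16 hr at 37 C in agonist mode. Beta-lactamase reporter read as 460/530 nm FRET ratio after 2 hr substrate loading.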
Retinoic acid receptor RXR-alpha (Homo sapiens), sequence (P19793 whole entry, looked up): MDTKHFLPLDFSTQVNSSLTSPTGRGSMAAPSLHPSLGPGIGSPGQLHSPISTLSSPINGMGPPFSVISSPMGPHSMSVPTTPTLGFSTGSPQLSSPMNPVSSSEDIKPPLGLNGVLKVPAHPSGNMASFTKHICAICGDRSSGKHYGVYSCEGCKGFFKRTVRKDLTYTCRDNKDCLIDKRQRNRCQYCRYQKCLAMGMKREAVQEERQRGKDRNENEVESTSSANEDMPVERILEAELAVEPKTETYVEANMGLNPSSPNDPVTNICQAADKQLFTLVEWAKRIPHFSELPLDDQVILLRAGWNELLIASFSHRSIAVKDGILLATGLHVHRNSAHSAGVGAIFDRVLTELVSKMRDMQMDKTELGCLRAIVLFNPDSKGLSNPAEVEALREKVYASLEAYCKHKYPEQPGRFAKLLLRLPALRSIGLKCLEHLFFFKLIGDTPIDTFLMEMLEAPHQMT

Assay [9] is described as follows: qHTS assay to identify small molecule agonists of the RXR signaling pathway - cell viability counter screen (AID 1159529). Further: nearly all actives have a fitted effect of over 50% in size. Further: potency means the concentration at half of the fitted maximal effect. The gist of the method:
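RXR-alpha-UAS-bla HEK 293T cells in medium with 2% charcoal-stripped FBS were pre-incubated 5 hr, then compound-treated 16 hr at 37 C. Viability was read by CellTiter-Glo luminescence in the same wells as the beta-lactamase assay, with tetraoctyl ammonium bromide as positive control.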

Assay [10] is described as follows: qHTS assay to identify small molecule antagonists of the retinoic acid receptor (RAR) signaling pathway (AID 1159552; further: nearly all actives have a fitted effect of over 50% in size; further: potency means the concentration at half of the fitted maximal effect). In a few lines: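 Retinol signaling pathway inhibitors screened in C3RL4 RARE-luciferase reporter cells seeded overnight at 37 C, then compounds added with 1 uM (final) retinol as pathway substrate. After 6 hr at 37 C, luciferase luminescence read after 30 min at room temperature.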

Assay [11] is described as follows: qHTS assay to identify small molecule agonists of the retinoic acid receptor (RAR) signaling pathway (AID 1159553). Further: potency means the concentration at half of the fitted maximal effect. The gist of the method: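 C3RL4 cells carrying a RARE luciferase reporter were plated overnight at 37 C, then exposed to compounds in DMSO for 6 hr at 37 C and 5% CO2. Luminescence was read 30 min after luciferase reagent addition at room temperature.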

Assay [12] in a line: qHTS assay to identify small molecule antagonists of the retinoid acid receptor (RAR) signaling pathway - cell viability counter screen (AID 1159551). Further: nearly all actives have a fitted effect of over 35% in size. Further: potency means the concentration at half of the fitted maximal effect. In a few lines: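 C3RL4 cells were seeded overnight at 37 C, then treated with compounds plus 1 uM (final) retinol for 6 h at 37 C. Viability was read as ATP by CellTiter-Glo luminescence after 30 min at room temperature.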
Assay [13] in a line: qHTS assay to identify small molecule agonists of the vitamin D receptor (VDR) signaling pathway - cell viability counter screen (AID 743224). Further: nearly all actives have a fitted effect of over 50% in size. Further: potency means the concentration at half of the fitted maximal effect. In a few lines:
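VDR-bla cells were preincubated 4 h at 37C/5% CO2, then exposed to compounds for 16 h. After the 2 h room-temperature bla FRET read, CellTiter-Glo was added to the same wells and luminescence read after 30 min.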

Assay [14] in a line: qHTS assay to identify small molecule agonists of the AP-1 signaling pathway (AID 1159526; calls by dose curve).
Assay [15] can be described thus: qHTS assay to identify small molecule antagonists of the estrogen related receptor (ERR) signaling pathway (AID 1224819). In a few lines: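 ERR reporter cells were plated at 2,000 cells/well and left 6 h at 37 C/5% CO2 before pin-tool transfer of compounds in DMSO. After 18 h at 37 C, One-Glo was added and luminescence was read 30 min later at room temperature.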

The nature of assay [16]: qHTS assay to identify small molecule agonists of the estrogen related receptor (ERR) signaling pathway (AID 1224820). The gist of the method:
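Cells: ERR line from NTP, 2,000/well. Pre-incubation 6 h, 37 C/5% CO2. Compound (DMSO) pin transfer, 18 h 37 C. One-Glo, 30 min RT, luminescence.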

In assay [17] the test system is estrogen-related receptor alpha (ERRalpha) with PGC-1alpha coactivator, human. The experiment in a line: qHTS assay to identify small molecule antagonists of the estrogen related receptor signaling pathway with the pleiotropic PPARgamma coactivator (PGC) (AID 1224821; calls by dose curve). In a few lines: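 Luminescent read-out (One-Glo, 30 min at room temperature) following 18 h treatment of PGC/ERR cells at 37 C with compounds delivered in DMSO. Cells had settled 6 h at 37 C/5% CO2 before dosing.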

Results filed as inconclusive are left out. Active and inactive are the calls of the source. Unless noted, the call rests on the fitted dose curve; in most records, active means well fitted curve in the direction sought with a large enough effect in the repeat runs; inconclusive means weak or mixed curves; inactive means no such curve, though single readings can be large; an effect the other way counts as inactive or inconclusive.

Regarding `Cc1cc(CCCOc2c(C)cc(-c3noc(C(F)(F)F)n3)cc2C)on1`, the Potency entry in assay [1], in [3], in [4], in assay [5], in assay [6] and in assay [7] was “inactive” throughout. Further, the Potency result in [8], in assay [9], in assay [10] and in assay [11] was “inactive” each time. Also, the compound was called inactive in [2].
On to `CN1CCCN(C(c2ccccc2)c2ccc(Cl)cc2)CC1` (centres undefined), for which the Potency in assay [1] is 21.3 µM (active); in assay [3], 12 µM (active); in [6], 26.6 µM (active); in assay [9], 7.56 µM (active); in assay [10], 23.7 µM (active). The compound was classed as inactive in assay [2]. Moreover, the Potency entry in [4], in assay [5], in [7] and in assay [12] was “inactive” each time.
Regarding `CO[C@@H]1[C@@H](OC)[C@H](C)[C@@](O)(CC(=O)O)O[C@H]1[C@H](C)[C@H]1O[C@@]2(CC[C@@](C)([C@H]3CC[C@@](C)([C@@H]4O[C@@H]([C@H]5O[C@](C)(O)[C@H](C)C[C@@H]5C)C[C@@H]4OC4C[C@H](OC)[C@@H](OC)[C@H](C)O4)O3)O2)C[C@H](O)[C@H]1C` (some centres undefined), the Potency is 5.96 µM (active) in [13], 9.44 µM (active) in [5] and 0.237 µM (active) in assay [6]. Moreover, the compound was called inactive in [2]. The Potency result in assay [3] and in assay [4] was “inactive” in each case.
On to `CCCCCCCCCCCCCOS(=O)(=O)O`, for which the outcome in [2] was inactive. Besides, the results for the Potency in [3] and in assay [9] were 54.9 µM (active) and 24.5 µM (active), respectively. Also, the Potency result in [4], in [5], in assay [6], in assay [8] and in [12] was “inactive” throughout.
As to `O=C(/C=C/c1ccc([N+](=O)[O-])cc1)c1ccccc1`, the Potency entry in [1], in assay [3], in [4], in [5], in [6] and in assay [7] was “inactive” throughout. Also, the Potency result in [10] is “inactive”. Moreover, the result in [2] was inactive. The Potency in assay [11] is 30.7 µM (active).
Take `CCNc1nc(N)nc(Cl)n1`: the Potency entry in assay [1], in [3], in assay [4], in assay [5], in [7] and in assay [9] was “inactive” throughout. For the same compound, in assay [12], the Potency result is “inactive”. Besides, the result in [2] and in assay [14] was inactive. Besides, the Potency in [8] was 5.49 µM (active); in assay [10], 21.7 µM (active).
Take `CCCCCCCC(=O)Oc1c(Br)cc(C#N)cc1Br`: the outcome in assay [2] and in assay [14] was inactive. The Potency entry in assay [3], in assay [4] and in assay [7] was “inactive” throughout. Moreover, the Potency in assay [6] is 48.4 µM (active).
`CC(=O)OCC1=C(C(=O)O)N2C(=O)[C@@H](NC(=O)CSc3ccncc3)[C@H]2SC1`: the Potency result in [13], in [1], in assay [3], in [4], in assay [5] and in assay [6] was “inactive” in each case. Besides, the Potency entry in assay [7], in assay [8], in [9], in [12], in assay [10] and in assay [11] was “inactive” throughout. Also, the compound was classed as inactive in assay [2].
Take `Cc1c(C2(c3cc(Br)c(O)c(Br)c3C)OS(=O)(=O)c3ccccc32)cc(Br)c(O)c1Br`: the Potency result in assay [13], in [1], in [4] and in [9] was “inactive” in each case. Also, the compound was classed as inactive in assay [2] and in assay [14]. Besides, the Potency in [3] was 37.7 µM (active); in assay [5], 3.74 µM (active); in assay [6] it was 5.93 µM (active); in [12], 7.47 µM (active); in [10], 13.3 µM (active).
In the case of `Cc1cc([N+](=O)[O-])ccc1N`, the Potency entry in [13], in [1], in [3], in assay [4], in assay [5] and in assay [7] was “inactive” in each case. Besides, the Potency result in [9], in [12], in assay [10] and in assay [11] was “inactive” in each case. In addition, the compound was called inactive in assay [2] and in assay [14].
In the case of `COC(=O)C1=C(C)NC(C)=C(C(=O)OC(C)(C)CN(C)CCC(c2ccccc2)c2ccccc2)C1c1cccc([N+](=O)[O-])c1` (centres undefined), the Potency entry in assay [1], in [3], in assay [4], in [7], in [9] and in [12] was “inactive” in each case. Besides, the compound was classed as inactive in assay [2], in assay [14] and in assay [16]. The Potency is 11.9 µM (active) in [6], 19.6 µM (active) in assay [15] and 13.9 µM (active) in assay [17].
